# Experimental data as given in ChEMBL document CHEMBL1201862, “PubChem BioAssay data set” (2004).
# Out of some 57,000 […] screened, about 4,900 (8.6%) were called active. Cut-off read from the data, not from the text of the source: active = GI50 up to about 1.1 µM and inactive = higher. The entries come from a sample that favours actives as a whole. Measured potencies and affinities stand elsewhere.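 Cultured in 96-well plates, cells were exposed to test compound for 48 hours across five concentrations. GI50 marks 50% less growth.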
# Test system: MOLT-4
# Experiment: NCI tumour cell line growth inhibition, 48 h
row,Substance,GI50 [µM]
1,"[Bis(aminomethyl)tetramethylenesilane]tetrachloropaltinum(IV), CHEMBL2146189",0.824
2,"[Bis(aminomethyl)ethylmethylsilane]tetrachloroplatinum(IV), CHEMBL2146192",0.531
3,"cis-Bis[[(trimethylsilyl)methyl]amino]tetrachloroplatinum(IV), CHEMBL2146191",2
4,"[Bis(aminomethyl)dimethylsilane]tetrachloroplatinum(IV), CHEMBL2146190",1.68
5,"CISPLATIN, CHEMBL11359",1.43
6,"[Bis(aminomethyl)dimethylsilane]dichloroplatinum (II), CHEMBL2146201",5
7,"mu-(1,7-nanodiamine-N,N')bis-(cis-aminedichloroplatimum (II)), CHEMBL2146215",0.592
8,"[Bis(aminomethyl)tetramethylenesilane]dichloropaltinum(II), CHEMBL2146205",2.09
9,"[Bis(aminomethyl)diethylsilane]tetrachloroplatinum(IV), CHEMBL2146203",0.561
10,"[Bis(aminomethyl)pentamethylenesilane]tetrachloropaltinum(IV), CHEMBL2146204",0.505
11,"[Bis(aminomethyl)pentamethylenesilane]dichloropaltinum(II), CHEMBL2146202",0.325
